Measurements from PubChem BioAssay (Tox21).
Inconclusive results are not listed. Activity calls are given as the source filed them. Unless noted, calls follow the shape of the dose curve; as a rule, active = well fitted curve in the direction sought with a large enough effect in the repeat runs; inconclusive = weak or mixed curves; inactive = no such curve, though single readings can be large; an effect the other way counts as inactive or inconclusive.

Columns and labels:
[1] = qHTS assay to identify small molecule agonists of the TGF-beta/Smad signaling pathway (AID 1346859; active = well fitted activation curve with a large enough effect in the signal ratio in the repeat runs, not every such curve was filed as active; the % refers to the signal ratio; also: series mostly up to about 77 µM)
Procedure, shortened: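 Beta-lactamase reporter activity downstream of Smad binding elements was measured in stably transfected HEK 293T cells; compounds were incubated for 5 hr, substrate for 2 hr at room temperature.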

[2] = molecular target: Thyrotropin-releasing hormone receptor (Homo sapiens) (UniProt P34981); experiment: qHTS assay to identify small molecule antagonists of the thyrotropin-releasing hormone receptor (TRHR) signaling pathway (AID 1346877; active = well fitted inhibition curve with a large enough effect in the repeat runs, not every such curve was filed as active; also: series mostly up to about 51 µM)
Sequence of Thyrotropin-releasing hormone receptor (Homo sapiens) (P34981 whole entry, looked up): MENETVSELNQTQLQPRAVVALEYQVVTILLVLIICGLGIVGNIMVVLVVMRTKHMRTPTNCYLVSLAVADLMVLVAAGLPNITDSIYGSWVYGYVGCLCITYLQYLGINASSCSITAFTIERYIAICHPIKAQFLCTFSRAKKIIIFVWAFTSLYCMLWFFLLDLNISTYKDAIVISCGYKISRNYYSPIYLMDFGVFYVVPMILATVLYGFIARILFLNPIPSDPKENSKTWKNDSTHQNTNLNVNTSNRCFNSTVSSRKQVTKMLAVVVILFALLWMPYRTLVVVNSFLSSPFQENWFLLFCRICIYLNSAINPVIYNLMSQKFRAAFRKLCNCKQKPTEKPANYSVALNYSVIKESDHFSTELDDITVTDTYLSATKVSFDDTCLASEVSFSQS
Procedure, shortened: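 HEK293/TRHR cells, 18 h, 37 °C; Ca2+ dye 2 h; cpd 5 min RT; TRH 1 nM final; fluorescence read 3 min, 1 s intervals; 15 concs, triplicate.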

[3] = molecular target: Thyrotropin-releasing hormone receptor (Homo sapiens) (UniProt P34981); experiment: qHTS assay to identify small molecule agonists of the thyrotropin-releasing hormone receptor (TRHR) signaling pathway (AID 1346891; calls by dose curve;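 also: HEK293 cells expressing TRHR with calcium dye readout; series mostly up to about 58 µM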)
Procedure, shortened: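 Overnight-plated (18 h, 37 °C, 5% CO2) TRHR-Hek293 cells; 2 h calcium dye at 37 °C; compound in DMSO; 3-min kinetic fluorescence read.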

[4] = Human pregnane X receptor (PXR) small molecule agonists, qHTS cell viability counter screen (AID 1346977); also: nearly all actives have a fitted effect of over 50% in size
Procedure, shortened: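 After a 5hr pre-incubation, PXR-Luc HepG2 cells received compounds plus positive control in DMSO and were kept 24hr at 37C. Cell viability was quantified by fluorescence from CellTiter-Fluor added for the final hour.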

[5] = Caspase-3/7 induction in HepG2 cells by small molecules, qHTS assay (AID 1346978); also: nearly all actives have a fitted effect of over 15% in size
Procedure, shortened: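 Caspase-3/7 induction was measured by Caspase-Glo 3/7 luminescence (30 min, room temperature) after a 17 hr compound exposure of wild-type HepG2 cells seeded at 2,000 per well and pre-incubated 5 hr.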

[6] = Caspase-3/7 induction in CHO-K1 cells by small molecules, qHTS cell viability counter screen (AID 1346979); also: nearly all actives have a fitted effect of over 35% in size
Procedure, shortened: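 Multiplexed with Caspase-Glo 3/7 in CHO-K1 cells, this counter screen added CellTiter-Fluor after 16hr of compound exposure and recorded fluorescence 1hr later.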

[7] = Caspase-3/7 induction in CHO-K1 cells by small molecules, qHTS assay (AID 1346980); also: nearly all actives have a fitted effect of over 15% in size
Procedure, shortened: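 Luminescent Caspase-Glo 3/7 read (30min, room temperature) quantified apoptosis induction. Cells were wild-type CHO-K1, treated with compound for 17hr at 37 C and 5% CO2.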

[8] = Caspase-3/7 induction in HepG2 cells by small molecules, qHTS cell viability counter screen (AID 1346981); also: series mostly up to about 92 µM; nearly all actives have a fitted effect of over 30% in size
Procedure, shortened: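 Fluorescence read-out of live-cell protease activity (CellTiter-Fluor) after 1 hr with reagent. This was measured in the same wells as the caspase-3/7 luminescence, on HepG2 cells exposed to DMSO-dissolved compounds for 16 hr at 37 C.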

[9] = molecular target: Nuclear receptor subfamily 1 group I member 2 (Homo sapiens) (UniProt O75469); experiment: Human pregnane X receptor (PXR) small molecule agonists, qHTS assay (AID 1346982); also: nearly all actives have a fitted effect of over 35% in size; also: potency is read from the fitted curve at half-maximal effect
Sequence of Nuclear receptor subfamily 1 group I member 2 (Homo sapiens) (O75469 whole entry, looked up): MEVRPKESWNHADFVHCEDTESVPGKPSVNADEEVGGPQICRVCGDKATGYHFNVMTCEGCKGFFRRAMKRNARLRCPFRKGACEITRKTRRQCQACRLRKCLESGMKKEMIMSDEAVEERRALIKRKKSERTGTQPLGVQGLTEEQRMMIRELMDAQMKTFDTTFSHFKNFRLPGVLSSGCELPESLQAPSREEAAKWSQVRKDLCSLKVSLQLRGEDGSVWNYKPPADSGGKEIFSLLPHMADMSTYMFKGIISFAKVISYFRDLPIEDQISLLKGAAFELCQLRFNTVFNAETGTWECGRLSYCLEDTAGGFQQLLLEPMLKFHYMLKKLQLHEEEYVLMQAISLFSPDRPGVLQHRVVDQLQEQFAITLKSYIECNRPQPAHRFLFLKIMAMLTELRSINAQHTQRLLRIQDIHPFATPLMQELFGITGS
Procedure, shortened: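 HepG2 PXR-Luc reporter line, 5% charcoal-stripped FBS; 5 hr pre-incubation, compound (DMSO) 24 hr at 37 C/5% CO2; ONE-Glo 30 min RT; luminescence read-out.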
% is scaled to controls: 0 for no effect and ±100 for the full control effect.

CCCOCCOCCOCCO
inactive: outcome [1] | outcome [2] | outcome [3] | Potency [4] | outcome [5] | Potency [6] | outcome [7] | Potency [8] | Potency [9]

CC(=O)c1ccc(OCC(=O)N2CCCCC2)cc1
inactive: outcome [1] | outcome [2] | outcome [3] | Potency [4] | outcome [5] | Potency [6] | outcome [7] | Potency [8]

COc1cccc2sc(N)nc12
inactive: outcome [1] | outcome [2] | outcome [3] | Potency [4] | outcome [5] | Potency [6] | outcome [7] | Potency [8]

CCCCOC(=O)C(=O)OCCCC
inactive: outcome [1] | outcome [2] | outcome [3] | Potency [4] | outcome [5] | Potency [6] | outcome [7] | Potency [8] | Potency [9]

Cc1ncc([N+](=O)[O-])n1CC(O)CCl (stereo not drawn)
inactive: outcome [1] | outcome [2] | outcome [3] | Potency [4] | outcome [5] | Potency [6] | outcome [7] | Potency [8]

Oc1ccccc1Cc1ccccc1O
inactive: outcome [1] | outcome [2] | outcome [3] | Potency [4] | outcome [5] | Potency [6] | outcome [7] | Potency [8]
active: Potency [9] 61.1 µM

C=CCOC(=O)c1ccc(C(=O)OCC=C)c(C(=O)OCC=C)c1
inactive: outcome [1] | outcome [2] | outcome [3] | Potency [4] | outcome [5] | Potency [6] | outcome [7] | Potency [8] | Potency [9]

O=C(O)c1ccccc1C(=O)OCc1ccccc1
inactive: outcome [1] | outcome [2] | outcome [3] | Potency [4] | outcome [5] | Potency [6] | outcome [7] | Potency [8]

Cc1cccc(C(=O)O)c1[N+](=O)[O-]
inactive: outcome [1] | outcome [2] | outcome [3] | Potency [4] | outcome [5] | Potency [6] | outcome [7] | Potency [8] | Potency [9]

CCCCCC1Nc2cc(C(F)(F)F)c(S(N)(=O)=O)cc2S(=O)(=O)N1 (stereo not drawn)
inactive: outcome [1] | outcome [2] | outcome [3] | Potency [4] | outcome [5] | Potency [6] | outcome [7] | Potency [8] | Potency [9]

CC(=O)N1CCN(c2ccc(O)cc2)CC1
inactive: outcome [1] | outcome [2] | outcome [3] | Potency [4] | outcome [5] | Potency [6] | outcome [7] | Potency [8] | Potency [9]

O=C1OC(=O)c2ccccc21
inactive: outcome [1] | outcome [2] | outcome [3] | Potency [4] | outcome [5] | Potency [6] | outcome [7] | Potency [8] | Potency [9]

O=C(O)Cc1cccc(-c2cc(CCCCCCc3ccc(O[C@H]4O[C@H](CO)[C@@H](O)[C@H](O)[C@@H]4O)c(-c4cccc(CC(=O)O)c4)c3)ccc2O[C@H]2O[C@H](CO)[C@@H](O)[C@H](O)[C@@H]2O)c1
inactive: activation [1] -0.374% [at 0.29 µM] | activity, negative = inhibition [2] 0.417% [at 0.194 µM] | activation [3] -0.342% [at 0.218 µM] | activity change, negative = cytotoxicity [4] 17.5% [at 0.349 µM] | caspase activation [5] 0.734% [at 0.349 µM] | activity change, negative = cytotoxicity [6] 2.17% [at 0.349 µM] | caspase-3/7 activation [7] 1.55% [at 0.349 µM] | activity change, negative = cytotoxicity [8] 2.65% [at 0.349 µM] | activation [9] -9.1% [at 0.349 µM]

CCCCCCCCCCCCCCCC(=O)NCCO
inactive: outcome [1] | outcome [2] | outcome [3] | Potency [4] | outcome [5] | Potency [6] | outcome [7] | Potency [8]

Cc1ccccc1OCC1CO1 (stereo not drawn)
inactive: outcome [1] | outcome [2] | outcome [3] | Potency [4] | outcome [5] | Potency [6] | outcome [7] | Potency [8] | Potency [9]

CCc1nccnc1C
inactive: outcome [1] | outcome [2] | outcome [3] | Potency [4] | outcome [5] | Potency [6] | outcome [7] | Potency [8] | Potency [9]

O=S(=O)(O)c1cc(O)ccc1O
inactive: outcome [1] | outcome [2] | outcome [3] | Potency [4] | outcome [5] | Potency [6] | outcome [7] | Potency [8]

CCN(CC)C(=O)C1CN2CCc3cc(OC)c(OC)cc3C2CC1OC(C)=O (stereo not drawn)
inactive: outcome [1] | outcome [2] | outcome [3] | Potency [4] | outcome [5] | Potency [6] | outcome [7] | Potency [8] | Potency [9]

O=C(O)CCNC(=O)c1ccccc1
inactive: outcome [1] | outcome [2] | outcome [3] | Potency [4] | outcome [5] | Potency [6] | outcome [7] | Potency [8] | Potency [9]

CN(C)CCCNCCC#N
inactive: outcome [1] | outcome [2] | outcome [3] | Potency [4] | outcome [5] | Potency [6] | outcome [7] | Potency [8] | Potency [9]

CC(=O)Nc1ccc(C)cc1
inactive: outcome [1] | outcome [2] | outcome [3] | Potency [4] | outcome [5] | Potency [6] | outcome [7] | Potency [8] | Potency [9]

CCOC(=O)CC(CC(=O)OCC)(OC(C)=O)C(=O)OCC
inactive: outcome [1] | outcome [2] | outcome [3] | Potency [4] | outcome [5] | Potency [6] | outcome [7] | Potency [8]

C=CCOc1cc(Cl)ccc1C(=O)NCCN(CC)CC
inactive: outcome [1] | outcome [2] | outcome [3] | Potency [4] | outcome [5] | Potency [6] | outcome [7] | Potency [8] | Potency [9]

C1CCN2C[C@@H]3C[C@@H](CN4CCCC[C@@H]34)[C@H]2C1
inactive: outcome [1] | outcome [2] | outcome [3] | Potency [4] | outcome [5] | Potency [6] | outcome [7] | Potency [8]
